# Screening data (PubChem)
# MITF act: MITF TRPM1 promoter activation in melanoma cells. AID 588334. hit rate 0.75% among 300,000. SK-MEL-5 TRPM1-promoter luciferase, 24 h; % of positive control, neutral wells = 0. activation, % at 12.5 µM;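 active = mean activation of at least 80% with every replicate also reaching 80%; inconclusive = mean reaches 80% but some replicate falls short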;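 also: 0% = neutral control wells and 100% = parthenolide positive control wells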
# Wnt bcat act: Wnt/beta-catenin pathway activation | Wnt/beta-catenin reporter cell assay, activator, plate reader | activation, % at 9.35 µM | hit rate 1.2% among 300,000 | AID 743398; in the data active = activation above about 30%, passing the limit was not always enough; inconclusive = no clear call, values can overlap the other calls;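 also: 0% = neutral control wells and 100% = positive control wells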
# esBAF inh: inhibitors of esBAF chromatin remodeling in mouse ES cells. Bmi1-luciferase knock-in reporter, 24 h; 100% = twice the neutral-well signal. reporter increase, % at 12.5 µM. hit rate 2% among 350,000; in the data active = activation above about 40%; inconclusive = no clear call, values can overlap the other calls;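 also: 0% = median of the plate's neutral control wells and 100% = double that signal; a rise in the Bmi1 reporter signal indicates esBAF inhibition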
# Statin myotox sup: suppression of simvastatin myotoxicity. C2C12 myotubes + simvastatin, ATP luminescence, 48 h; scaled: DMSO 0, geranylgeraniol control 100. rescue of ATP level, % at 7.49 µM. hit rate 0.78% among 330,000. AID 602340;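 active = mean ATP rescue above about 67%, or every replicate alone reaching that limit, limit read from the data, passing the limit was not always enough; inconclusive = no clear call, values can overlap the other calls; inactive = mean under the limit and some replicate under it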;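 also: myotubes were challenged with 10 µM simvastatin during compound exposure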
# * hit, by the source's call; ? = inconclusive; · = no result shown; ! = not confirmed by another sample. In the library only some 3% were active in any assay of this set; here they are far more common.
SMILES,MITF act,Wnt bcat act,esBAF inh,Statin myotox sup
Nc1ccc(N=Nc2ccccc2O)c(N)c1,·,49*,·,·
Cc1noc(C)c1S(=O)(=O)Nc1ccc2c(c1)CC(=O)N([C@@H](C)CO)C[C@@H](C)[C@H](CN(C)C(=O)Nc1cccc3ccccc13)O2,·,·,4,13
CCC(=O)Nc1cccc(NC(=S)NC(=O)c2ccccc2Cl)c1,41,·,·,·
C[C@@H]1CN([C@H](C)CO)C(=O)c2cc(NC(=O)CCN3CCOCC3)ccc2O[C@@H]1CN(C)Cc1ccc(-c2ccccc2)cc1,·,·,-5,19
Cc1cc(C(=O)Nc2cccc3c2O[C@@H](CN(C)S(=O)(=O)c2cn(C)cn2)[C@H](C)CN([C@@H](C)CO)C3=O)n(C)n1,·,·,-4,-27
C[C@]12CC[C@H]3C(=CCc4cc(O)ccc43)[C@@H]1CCC2=O,37,0,31*!,-1
CCC(=O)N(C)C[C@@H]1Oc2ncc(C#Cc3ccccc3)cc2C(=O)N([C@@H](C)CO)C[C@@H]1C,·,·,-3,-9
CN(C)C(=O)[C@@H]1[C@@H](CO)[C@@H]2Cn3c(ccc(C4=CCCCC4)c3=O)[C@@H]2N1CC1CC1,·,·,-5,-2
COc1ccc(NC(=O)N(C)C[C@@H]2OCCCC[C@@H](C)Oc3ccc(NC(=O)c4ccncc4)cc3C(=O)N([C@H](C)CO)C[C@H]2C)cc1,·,·,-1,·
Cc1ccc(NC(=O)CCc2c(C)nn(-c3ccc(N4CCOCC4)nn3)c2C)cc1F,60,6,53*,-4
CC(C)(C)c1ccc(C(=O)Nc2ccc(F)cc2)s1,91*,5,·,·
CNC(=O)c1ccccc1S(=O)(=O)c1ccccc1C#N,·,-2,-11,101*
C[C@H](NC(=O)[C@H]1[C@H](CO)[C@H]2Cn3c(cccc3=O)[C@@H]1N2Cc1cccnc1)c1ccccc1,·,·,-2,7
COc1cc(NC(=O)c2cccs2)c(C(=O)OCC(=O)NCc2ccco2)cc1OC,-1,·,-2,105*
CCNC(=O)C1CCCN(Cc2ccc(OCc3ccccc3)cc2)CC1 (stereo unspecified),·,·,5,-7
C[C@H]1CCCCO[C@@H](CN(C)Cc2ccc(C(=O)O)cc2)[C@@H](C)CN([C@@H](C)CO)C(=O)c2cc(NC(=O)NC3CCCCC3)ccc2O1,·,·,2,·
Nc1cccc2cc(-c3ccccc3)oc12,115*,-2,91*,3
Cc1ccc(S(=O)(=O)Nc2ccc3c(c2)C(=O)N([C@H](C)CO)C[C@H](C)[C@H](CN(C)C(=O)NC2CCCCC2)OCCCC[C@H](C)O3)cc1,·,·,6,·
Cc1cccc(NC(=O)/C=C/c2cccs2)n1,104*,·,20,3
OC(c1ccccc1)c1ncc(-c2ccc(Cl)cc2)[nH]1 (stereo unspecified),·,-4,47*,-5
Cc1cc(C(=O)Nc2ccon2)c(C)o1,17,-1,-3,9
Cc1ccc(NC(=O)c2cc(-c3cccs3)on2)cc1,·,56*,31,8
C[C@@H]1CN([C@H](C)CO)C(=O)c2cc(-c3cccc(F)c3)cnc2O[C@@H]1CN(C)C(=O)C1CCCCC1,·,·,6,-3
CC[n+]1c(/C=C/c2ccc(OC(C)=O)c(OC)c2)ccc2ccccc21,97*,17,83*,0
O=C(O)CCCNC(=O)/C=C/c1ccco1,10,2,·,·
SMILES,MITF act,Wnt bcat act,esBAF inh,Statin myotox sup
COC(=O)CSC(C(=O)Nc1ccc(C)c(C)c1)c1ccccc1 (stereo unspecified),29,35*,-1,5
COc1ccc(/C=C/C(=O)Nc2ccccc2C(=O)N2CCCC2)cc1,·,·,56*,6
Cc1ccc(Cn2cc(-c3ccccc3)nn2)cc1,52,20,57*,-5
COc1c(C(=O)Nc2ccc(Br)cn2)ccc2ccccc12,67,29,49*,-9
CCc1ccc2nc(N)sc2c1,57,1,·,·
CCN(CC)c1ccc(NC(=O)c2cc3ccccc3o2)c(C)c1,47,·,45*,159*
Cc1ccnc(Nc2nc(-c3ccc(O)c(O)c3)cs2)c1,·,8,17,-6
O=C(CNC(=O)c1cn2ccccc2n1)Nc1ccc(F)c(F)c1,78,35*,·,·
COc1ccc(-c2nnc(-c3cc4ccccc4oc3=O)o2)cc1,55,·,12,13
c1ccc(C2Nc3ccccc3-c3nc4ccccc4n32)nc1 (stereo unspecified),21,37*,·,·
c1ccc2c(c1)oc1c(NCC3CCCO3)ncnc12 (stereo unspecified),17,54*,38,17
Cc1ccc(NC(=O)c2ccc3ccccc3n2)cc1S(=O)(=O)N(C)C,119*,43*,83*,-7
CC(=O)N[C@@H]1CC[C@H](CC(=O)NCC2CCCCC2)O[C@@H]1CO,·,·,4,0
O=C(N=C1SCC(=O)N1c1ccccc1)c1ccco1,51,·,46*,8
O=C(Nc1ccc(Br)cc1)Nc1ccccc1F,52,20,?,-26
CCC(C)(NC(=O)c1ccc(=O)[nH]c1)C(=O)NC1CCCC1 (stereo unspecified),-6,-2,7,92*
Clc1ccc(-c2nnc(-c3ccc(Br)o3)o2)c(Cl)c1,126*,·,38,22
Clc1ccc(C=NNc2ccccn2)c(Cl)c1,0,21,43*,-4
Cc1sc(NC(=O)c2ccco2)nc1-c1ccccc1,96*,·,·,·
O=C(O)c1ccccc1NN=C1CCCCC1,12,4,83*,3
O=C(NCC[C@@H]1CC[C@H](NC(=O)C2CCC2)[C@@H](CO)O1)c1cnccn1,·,·,-4,-22
COc1ccc(CC(NC(C)=O)C(=O)NC2CCN(c3nc(C)cc(C)c3C#N)CC2)c(OC)c1 (stereo unspecified),-4,-10,1,-45
COC(=O)c1ccc(CSC2=NCCS2)cc1,84*,·,·,·
N=C(N)SCc1ccc(Cl)cc1Cl,0,-1,·,·
CCC(=O)Nc1ccc2c(c1)OC[C@@H](C)N(Cc1cccnc1)C[C@@H](C)[C@H](OC)CN(C)C2=O,·,·,0,4
SMILES,MITF act,Wnt bcat act,esBAF inh,Statin myotox sup
COCC(=O)Nc1ccc2c(c1)C(=O)N(C)[C@H]1CC[C@H](CC(=O)OC)O[C@H]1CO2,·,·,7,10
O=C(C[C@H]1CC[C@@H](NC(=O)NC2CCCCC2)[C@@H](CO)O1)NCc1ccc(Cl)cc1,·,·,-2,2
O=C(C[C@@H]1CC[C@H]2[C@@H](COC[C@H](O)CN2Cc2ccc(Cl)cc2)O1)NCCc1ccccc1,·,·,2,26
CC(C)(C)c1cnnn1-c1ccc(NC(=O)c2ccc3c(c2)OCO3)cc1,32,·,44*,23
CC(C)NC(=O)N(C)C[C@@H]1Oc2cc(C#CC(C)(C)O)ccc2S(=O)(=O)N([C@@H](C)CO)C[C@H]1C,·,·,-2,17
COC(=O)c1ccc(Nc2cc(C)nc3ccccc23)cc1,·,48*,·,·
O=C(CC1CC1)N[C@H]1CC[C@H](CCNS(=O)(=O)c2ccc(Cl)cc2)O[C@@H]1CO,·,·,2,4
CC(=O)Nc1ccc(NC(=O)C(C)OC(=O)/C(C#N)=C/c2ccc(N(C)C)cc2)cc1 (stereo unspecified),81*,20,66*,-5
